Reference: PubChem BioAssay AID651813 (National Center for Advancing Translational Sciences (NCATS), 2012)
The campaign covered roughly 2,100 compounds. About 1,100 (52%) were called active. Roughly 27% stayed inconclusive and do not appear here. The set was probably picked from earlier hits. The list shows a part of the results. Values without a mark were called inactive. The call rests on the fitted dose curve; in most records, active means well fitted inhibition curve with a large enough effect; inconclusive means small, poorly fitted or top-dose-only effect; inactive means no such curve, though single readings can be large or run the other way.

molecular target: DNA dC->dU-editing enzyme APOBEC-3G (Homo sapiens) (UniProt Q9HC16); test: qHTS for inhibitors of Vif-A3G interactions: Cherry picks counterscreen; conditions: HeLa A3G-eYFP + Vif (tagged APOBEC3G with the HIV-1 protein that degrades it), eYFP fluorescence, 24 h;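 further: hits raise yellow fluorescence by blocking Vif-driven A3G-eYFP degradation; nearly all actives have a fitted effect of over 70% in size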;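 on max response: max response given as percent of control signal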
Sequence (Q9HC16 whole entry, looked up): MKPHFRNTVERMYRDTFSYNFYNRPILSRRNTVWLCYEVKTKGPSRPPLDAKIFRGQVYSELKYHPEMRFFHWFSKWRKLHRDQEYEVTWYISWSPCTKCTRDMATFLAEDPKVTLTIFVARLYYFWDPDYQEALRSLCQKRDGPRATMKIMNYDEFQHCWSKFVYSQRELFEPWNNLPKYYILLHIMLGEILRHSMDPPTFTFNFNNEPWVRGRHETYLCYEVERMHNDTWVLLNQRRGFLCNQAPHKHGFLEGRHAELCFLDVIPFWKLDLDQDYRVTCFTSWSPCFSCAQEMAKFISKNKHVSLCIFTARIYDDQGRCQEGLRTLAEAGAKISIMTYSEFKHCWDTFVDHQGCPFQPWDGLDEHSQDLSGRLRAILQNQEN
Method in brief: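 HeLa cells stably expressing A3G-eYFP and Vif were treated for 24 h at 37 deg C with compounds at several concentrations; yellow fluorescence (Ex 488 nm, Em 500-530 nm) read by Acumen Explorer, MG132 as positive control.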
Potency means the concentration at half of the fitted maximal effect.

| SMILES | Potency | max response |
| --- | --- | --- |
| CCn1nc(-c2ccccc2)c2nc3ccccc3nc21 | 23.1 µM (active) | – |
| CCOC(=O)C1CCCN(C(=O)c2ccc3nc(-c4cccc(OC)c4)oc3c2)C1 (stereo not drawn) | 7.04 µM (active) | – |
| C=CCn1c(SCc2c(C)noc2C)nc2cc(C(=O)O)ccc2c1=O | 17.7 µM (active) | – |
| CCOc1ccc(N(C)c2ccc(/C=C3/SC(=S)NC3=O)cc2)cc1 | 15.8 µM (active) | – |
| COc1ccc(C(=O)/C=C2/c3ccccc3CC(C)(C)N2C)cc1 | 12.5 µM (active) | – |
| CCC(C)Sc1cccc(-c2nc3cc(C)ccn3c2NC2CCCCC2)c1 (stereo not drawn) | – | 18.8% |
| N#C/C(=C/c1ccc(O)c(O)c1)c1nc2ccccc2[nH]1 | 3.14 µM (active) | – |
| C[C@H]1CN([C@@H](C)CO)C(=O)Cc2cc(NC(=O)CCC(F)(F)F)ccc2O[C@H]1CN(C)S(=O)(=O)c1ccc(F)cc1 | 7.9 µM (active) | – |
| Cc1ccc(S(=O)c2ccc([N+](=O)[O-])c3nonc23)cc1 (stereo not drawn) | – | 28.3% |
| CCOC(=O)c1cc(-c2ccccc2)sc1NC(=S)Nc1cc(C)ccn1 | 18.4 µM (active) | – |
| Cc1c(C(=O)Nc2cccnc2)oc2ccc(Br)cc12 | 12.5 µM (active) | – |
| Cc1cc(/C=N/NC(=O)c2cc3ccccc3o2)c(C)n1C | – | -4.16% |
| Nc1ncnc2c1ncn2[C@@H]1O[C@H](CNCc2ccc(OCc3ccccc3)cc2)[C@@H](O)[C@H]1O | 12.5 µM (active) | – |
| C=C(C)CNC(=S)NNC(=O)c1ccco1 | – | 8.06% |
| Nc1c(C(=O)Nc2nccs2)sc2nc(-c3cccs3)cc(C(F)(F)F)c12 | 7.9 µM (active) | – |
| CCc1ccc2nc(SCC(=O)N3CC(=O)Nc4ccccc43)c(C#N)cc2c1 | 12.5 µM (active) | – |
| Cn1c(=O)c(N)c2c3c(c(Br)ccc31)C(=O)c1ccccc1-2 | – | 44.6% |
| N#CC(C(=S)Nc1ccccc1)c1nc2ccccc2[nH]1 (stereo not drawn) | – | -4.48% |
| OCCCn1c(C2CCCN2c2nc(-c3ccc(F)cc3)cs2)nc2cc(Cl)c(N3CCCCC3)cc21 (stereo not drawn) | 16.4 µM (active) | – |

| SMILES | Potency | max response |
| --- | --- | --- |
| CCN1/C(=C/C=C2/SC(=Nc3cccc4ncccc34)N(C)C2=O)Sc2ccccc21 | 4.11 µM (active) | – |
| COc1cc(/C=N/Nc2cc(C)nc(NS(=O)(=O)c3ccccc3)n2)ccc1O | – | -5.07% |
| Cc1c(C(=O)C(=O)N2CCCc3ccccc32)c2ccccc2n1C | 11.2 µM (active) | – |
| CCOc1ccc(S(=O)(=O)N(CC(=O)N/N=C/c2ccc(-c3ccc([N+](=O)[O-])cc3)o2)c2ccccc2)cc1 | 11.2 µM (active) | – |
| CSc1nc2ccccc2cc1/C=C(\C#N)c1cccc(C)c1 | 12.5 µM (active) | – |
| N#C/C(=C\c1ccc(Cl)cc1)c1nc2ncccc2[nH]1 | – | -13.6% |
| CC(C)(C)OC(=O)NC(Cc1ccccc1)C(=O)N1CCC(C(=O)NCC(=O)Nc2ccc(F)cc2)CC1 (stereo not drawn) | 23.1 µM (active) | – |
| CCS(=O)(=O)C1=NN2C(=N)/C(=C\c3ccc(SCc4ccco4)o3)C(=O)N=C2S1 | – | 2.81% |
| CCCOc1cc(N(CC)CC)ccc1/C=C(/C#N)c1nc2ccc(C)cc2[nH]1 | – | 37.6% |
| CCS(=O)(=O)N1N=C(c2cccc(NS(C)(=O)=O)c2)CC1c1ccc(C)cc1 (stereo not drawn) | 23.1 µM (active) | – |
| Cc1ccc(/C=N/NC(=O)c2nc3nc(C)cc(C)n3n2)cc1 | – | -10.8% |
| CCN(CC)c1ccc2cc(-c3nc(-c4ccc(Cl)cc4Cl)cs3)c(=O)oc2c1 | – | 34.3% |
| Nc1ccc(/C=C/c2cc(Cl)nc3ccccc23)cc1 | 20.6 µM (active) | – |
| O=c1[nH]c2ccccc2n2c(=S)[nH]nc12 | – | -15.5% |
| Cc1cc(NC(=O)/C(C#N)=C\c2ccc(-c3ccc(SC(F)F)cc3)o2)n(-c2ccccc2)n1 | 2.59 µM (active) | – |
| COc1ccc(C2C(C#N)=C(N)Oc3cc(N)ccc32)cc1OC (stereo not drawn) | 9.94 µM (active) | – |
| Cc1cc(C)c(S(=O)(=O)Oc2ccccc2[N+](=O)[O-])c(C)c1 | 3.53 µM (active) | – |
| Cc1ccc2c(Cl)c(C)c(N3CCCC3)nc2n1 | – | -28.8% |
| COc1ccccc1N1N=C(c2ccc([N+](=O)[O-])cc2)CC1c1ccccc1 (stereo not drawn) | 1.25 µM (active) | – |
